# The entries come from a sample that favours hits as a whole.
# NS1 inh: blocks influenza NS1 protein function | Potency, µM (top dose mostly 46.1 µM) | 0.4% of 270,000 active; calls by dose curve; note: actives are rising curves; nearly all actives have a fitted effect of over 50% in size
#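 In this qHTS, NS1 from influenza A is expressed in budding yeast, where it slows growth. Cells are switched from glucose to 2% galactose medium (pH 6.0, -URA), treated with compound, and growth recovery is read at OD600.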
# Cycloheximide cs: counter-screen hit for Shiga toxin inhibitors, cycloheximide; cell reporter, cycloheximide protein synthesis inhibition counterscreen; max response, %; 12% of 300,000 active; AID 2314; in the data active = max response mostly above about 13%, no sharp cut-off; inactive = mostly below about 14%; note: read at 38.3 µM for the half of the compounds with a filed dose
# Shiga inhibitor: inhibitors of Shiga toxin in Vero cells | Vero cells, Shiga toxin protein synthesis inhibition reporter | inhibition, % at 38.7 µM | 9.2% of 290,000 active; in the data active = inhibition mostly above about 28%, no sharp cut-off; inactive = mostly below about 43%
# AmpC detergent: AmpC beta-lactamase inhibition with detergent present. P00811. AmpC hydrolysis of nitrocefin, absorbance 480 nm, 0.01% Triton. Potency, µM (titrated, usually from 114 µM), most hits filed as inhibitors. 0.041% of 370,000 active. AID 485294; note: nearly all actives have a fitted effect of over 25% in size
# Target sequence (P00811 whole entry, looked up): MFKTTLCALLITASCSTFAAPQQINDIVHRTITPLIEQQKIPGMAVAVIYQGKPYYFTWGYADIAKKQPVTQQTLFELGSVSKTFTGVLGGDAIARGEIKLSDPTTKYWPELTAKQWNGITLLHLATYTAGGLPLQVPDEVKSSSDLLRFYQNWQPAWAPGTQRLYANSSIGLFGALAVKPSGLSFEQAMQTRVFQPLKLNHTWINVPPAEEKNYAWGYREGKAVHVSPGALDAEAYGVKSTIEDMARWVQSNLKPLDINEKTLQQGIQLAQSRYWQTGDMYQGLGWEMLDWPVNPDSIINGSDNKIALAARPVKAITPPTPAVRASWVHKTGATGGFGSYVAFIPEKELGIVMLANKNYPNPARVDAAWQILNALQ
#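 AmpC (5.3 nM in the dispensed reagent) in 20 mM phosphate pH 7.0 with 0.01% (detergent screen) or 0.0001% Triton X-100 was preincubated with compounds for 15 min at room temperature. Nitrocefin was then added from an 800 uM solution, and hydrolysis was followed at 480 nm.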
# AmpC inh no detg: AmpC beta-lactamase inhibition without detergent; AmpC nitrocefin hydrolysis, absorbance 480 nm, 0.0001% Triton; 0.52% of 330,000 active; AID 485341; P00811; Potency, µM (top dose mostly 57.1 µM), actives largely listed as inhibitors; note: nearly all actives have a fitted effect of over 20% in size
#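 20 mM phosphate pH 7.0 + 0.01% (detergent screen) or 0.0001% Triton X-100; 5.3 nM AmpC reagent; cpd preinc 15 min RT; nitrocefin (800 uM stock) to start; A480 q20 s × 4 min; Activity was normalised to no-enzyme and no-compound control wells.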
# Numbers stand for hits; 0 = inactive; ? = inconclusive; - = not tested or not shown; + = active, no number. Unless noted, calls come from the whole dose curve; as a rule, active = well fitted curve in the direction sought with a large enough effect; inconclusive = small, poorly fitted or top-dose-only effect, or another doubt; inactive = no such curve, though single readings can be large; an effect the other way counts as inactive or inconclusive.
SMILES,NS1 inh,Cycloheximide cs,Shiga inhibitor,AmpC detergent,AmpC inh no detg
O=C(NCCc1ccc(Cl)cc1)c1ccc(Br)s1,0,45,55,?,0
CCCCCC(=O)c1c(O)cc(OC)c(Cl)c1O,-,26,93,-,-
COc1ccc(NC(=O)Nc2cccs2)cc1Cl,-,39.3,+,0,0
O=C(C1CCCN(S(=O)(=O)c2ccc(Br)cc2)C1)N1CCN(Cc2ccccc2)CC1 (stereo not drawn),0,0,0,0,0
COc1cccc(C(=O)n2c(SC)nc3cc4c(cc32)OCCO4)c1,0,17.1,0,0,0
COC(=O)C1CCN(c2c([N+](=O)[O-])cc(C(F)(F)F)cc2[N+](=O)[O-])CC1,0,0,0,0,0.251µM
CN(CC(=O)Nc1ccccc1Cl)C(=O)COC(=O)c1ccc(Cl)nc1,-,-,-,0,0
CCCSc1ccc(C(=O)Nc2ccc(F)cc2F)cn1,0,29.7,0,0,0
COc1cc(NC(=O)CN2C(=O)NC(C)(CC(C)C)C2=O)cc(OC)c1 (stereo not drawn),0,0,0,0,0.89µM
Cc1cc(SCC(=O)Nc2cccc(S(=O)(=O)NC3=NCCCCC3)c2)c(C)cc1Br,0,0,0,0,0
CCOC(=O)c1ccc(NC(=O)Nc2cccc(C)n2)cc1,-,0,0,?,0
O=C(CCCN1C(=O)/C(=C/c2ccccc2Cl)SC1=S)Nc1cccnc1,0,29,42,0,0
CCCNC(=O)COCc1cc(-c2ccc3c(c2)OCO3)on1,0,29,36,0,0
CCc1cc(C(=O)N/N=C/c2ccc(O)cc2)c2ccccc2n1,0,0,0,0,0
CCOC(=O)N1CCN(/[N+]([O-])=N/Oc2ccc([N+](=O)[O-])cc2[N+](=O)[O-])CC1,-,0,0,-,-
CCOc1ccccc1C(=O)Nc1cccc2ccc(C)nc12,-,-,-,0,-
CSc1ncccc1C(=O)OCC(=O)c1[nH]c(C)c(C(C)=O)c1C,-,-,-,0,0
CC(=O)Nc1ccc(-c2csc(Nc3ccc(Cl)cn3)n2)cc1,-,38.4,0,0,0
Cn1cnnc1SCCOc1ccc(Cl)cc1,0,15,0,0,0
NC(=O)CC(NC(=O)c1ccccc1)c1ccc(NCc2ccccc2)c([N+](=O)[O-])c1 (stereo not drawn),0,0,0,0,0
CC/C(C)=N/N1C(=O)c2ccccc2NC1(C)CC (stereo not drawn),0,29.6,77.3,0,0
O=C(CSc1ncc(-c2ccccc2)[nH]1)Nc1cccc(Br)c1,-,-,-,0,-
Cc1ccc(S(=O)(=O)Oc2cccc(/C=N/Nc3ccc(C(=O)O)cc3)c2)cc1,0,37,26,0,0
CCOc1ccccc1-n1c(SCC(=O)Nc2ccccc2C(=O)O)nc2ccccc2c1=O,?,36,35,0,0
O=C(CSc1ncn(-c2ccccc2)n1)c1cccs1,0,64,88,0,0
SMILES,NS1 inh,Cycloheximide cs,Shiga inhibitor,AmpC detergent,AmpC inh no detg
Nc1c2ccccc2nc2ccccc12,0,0,0,0,0
COc1ccc(Cl)cc1-c1csc(N)n1,0,0,0,0,0
CCOC(=O)c1c(C)nc(C)c(C(=O)OCC)c1-c1ccccc1,0,0,0,0,0
Fc1ccc(C(CCNCc2ccccn2)c2ccc(Cl)cc2)cc1 (stereo not drawn),0,0,0,0,0
O=S(=O)(O)c1ccc(NN(c2c(O)ccc3ccccc23)S(=O)(=O)O)cc1,0,-,-,-,-
c1ccc(CSc2ccc(-c3ccco3)nn2)cc1,0,26.3,0,0,0
COc1cc(C2=NOC(C(=O)Nc3ccc(C(C)=O)cc3)C2)cc(OC)c1OC (stereo not drawn),0,29,81,?,0
NS(=O)(=O)c1ccc(NC(=O)CN2CCCc3ccccc32)cc1,0,0,0,0,0
COCC(=O)Nc1ccccc1C#N,0,0,0,0,0
COc1ccc2nc(NC(=O)CCc3cc(OC)c(OC)c(OC)c3)sc2c1,-,0,0,0,0
CCOC(=O)Cc1ccc(NC(=O)n2ncc3cc(Cl)ccc32)cc1,-,-,-,0,-
Cc1ccc(C)c(OCCC(=O)OCC(=O)NCc2ccc(F)cc2)c1,0,0,0,0,0
COc1ccc(O)c(CN2CCCC(N3CCc4ccccc4C3)C2)c1 (stereo not drawn),0,0,0,0,0
CCOc1ccc(CC(=O)Nc2cccc(-c3nc4cccnc4s3)c2C)cc1,-,-,-,0,-
COc1ccc(C(=O)N2C(=S)NC(=O)/C2=C\c2ccc(C)cc2)cc1,0,22.5,0,0,0
CC(C)Cc1cc(C(=O)Nc2ccc(F)cc2F)no1,?,56.2,90.4,0,0
